Publication PMC7862700, “An all-to-all approach to the identification of sequence-specific readers for epigenetic DNA modifications on cytosine”

Assays:
Test in all cases: DAPPL (digital affinity profiling via proximity ligation, sequencing); 10 mM Tris-HCl pH 7.5, 50 mM NaCl, 1 mM DTT, 4% glycerol, room temperature, 30 min; GST-TFs on glutathione beads, 16-mer random dsDNA library, 0.1% formaldehyde crosslink after washing; high values mean tight binding
Details in all cases: protein: recombinant; tags: N-terminal GST; dsDNA, one strand shown
FLI1 = target: T1, FLI1 (Homo sapiens, UniProt Q01543 1-452)
T1 sequence: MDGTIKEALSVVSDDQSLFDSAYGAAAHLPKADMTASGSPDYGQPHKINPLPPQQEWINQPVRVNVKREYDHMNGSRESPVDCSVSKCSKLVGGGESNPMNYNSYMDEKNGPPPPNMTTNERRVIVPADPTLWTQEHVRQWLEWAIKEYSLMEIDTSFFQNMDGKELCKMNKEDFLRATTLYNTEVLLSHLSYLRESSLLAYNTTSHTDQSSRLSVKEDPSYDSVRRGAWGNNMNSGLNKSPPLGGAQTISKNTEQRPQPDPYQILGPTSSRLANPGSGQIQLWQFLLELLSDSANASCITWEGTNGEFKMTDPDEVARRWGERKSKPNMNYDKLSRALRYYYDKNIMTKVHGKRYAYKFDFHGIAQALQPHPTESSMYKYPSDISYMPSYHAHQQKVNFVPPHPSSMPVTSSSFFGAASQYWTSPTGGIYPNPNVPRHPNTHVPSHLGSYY
Procedure, shortened: (§1)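 Beads coated with glutathione captured GST-fused human transcription factors that had been expressed in yeast, and the factors were then given DNA barcodes and pooled with a tag-only sample. The pools were incubated with 200 nmole of a random double-stranded 16-mer DNA library in Tris/NaCl/DTT/glycerol buffer for 30 min at room temperature, washed, crosslinked with 0.1% formaldehyde and proximity-ligated with BsaI/T4 ligase at 37 °C for 1 h. PCR amplification and Illumina NextSeq500 sequencing came last. Binding signal is each hexamer's read frequency for a factor divided by its frequency for the tag-only sample.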

ELK1 = target: T2, ELK1 (Homo sapiens, UniProt P19419 1-428)
T2 sequence: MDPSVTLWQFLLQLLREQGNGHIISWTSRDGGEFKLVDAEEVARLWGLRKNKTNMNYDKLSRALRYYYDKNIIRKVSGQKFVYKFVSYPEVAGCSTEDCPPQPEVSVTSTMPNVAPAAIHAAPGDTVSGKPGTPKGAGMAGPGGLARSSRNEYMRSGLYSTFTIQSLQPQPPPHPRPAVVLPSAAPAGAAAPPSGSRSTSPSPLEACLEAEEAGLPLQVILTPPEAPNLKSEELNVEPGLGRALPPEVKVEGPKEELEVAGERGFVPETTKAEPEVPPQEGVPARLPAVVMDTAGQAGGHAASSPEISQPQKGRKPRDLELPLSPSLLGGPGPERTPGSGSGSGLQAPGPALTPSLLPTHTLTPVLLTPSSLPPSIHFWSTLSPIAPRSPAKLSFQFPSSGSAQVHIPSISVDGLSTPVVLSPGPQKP
Procedure, shortened: as §1

GABPA = target: T3, GABPA (Homo sapiens, UniProt Q06546 1-454)
T3 sequence: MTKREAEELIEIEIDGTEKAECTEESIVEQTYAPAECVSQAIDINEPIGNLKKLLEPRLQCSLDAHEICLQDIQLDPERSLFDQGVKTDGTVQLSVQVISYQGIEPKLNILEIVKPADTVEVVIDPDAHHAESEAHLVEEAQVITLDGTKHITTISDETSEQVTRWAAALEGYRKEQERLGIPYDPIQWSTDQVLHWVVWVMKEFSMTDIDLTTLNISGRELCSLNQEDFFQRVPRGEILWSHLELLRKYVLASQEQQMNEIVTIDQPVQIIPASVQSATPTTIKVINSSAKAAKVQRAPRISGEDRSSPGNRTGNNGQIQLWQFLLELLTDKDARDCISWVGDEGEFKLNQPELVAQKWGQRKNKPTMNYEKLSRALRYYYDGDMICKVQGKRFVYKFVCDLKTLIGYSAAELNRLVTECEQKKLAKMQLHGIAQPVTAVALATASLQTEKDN
Procedure, shortened: as §1

ERG = target: T4, ERG (Homo sapiens, UniProt P11308 1-479)
T4 sequence: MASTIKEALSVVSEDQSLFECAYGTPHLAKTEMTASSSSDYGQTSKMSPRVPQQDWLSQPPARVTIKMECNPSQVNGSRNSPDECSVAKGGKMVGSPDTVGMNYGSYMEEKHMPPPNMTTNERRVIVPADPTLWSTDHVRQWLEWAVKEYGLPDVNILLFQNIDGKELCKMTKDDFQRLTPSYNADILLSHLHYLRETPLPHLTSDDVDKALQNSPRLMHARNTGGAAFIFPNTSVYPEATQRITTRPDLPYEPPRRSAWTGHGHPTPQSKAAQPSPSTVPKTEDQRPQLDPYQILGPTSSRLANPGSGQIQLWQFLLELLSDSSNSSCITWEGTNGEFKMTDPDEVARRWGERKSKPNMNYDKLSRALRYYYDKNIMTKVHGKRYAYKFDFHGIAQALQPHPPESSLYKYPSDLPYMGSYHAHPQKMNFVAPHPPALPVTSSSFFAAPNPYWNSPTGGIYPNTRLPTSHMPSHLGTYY
Procedure, shortened: as §1

ELF1 = ELF1 (Homo sapiens, UniProt P32519 1-619)
Procedure, shortened: as §1

EHF = target: T5, EHF (Homo sapiens, UniProt Q9NZC4 1-300)
T5 sequence: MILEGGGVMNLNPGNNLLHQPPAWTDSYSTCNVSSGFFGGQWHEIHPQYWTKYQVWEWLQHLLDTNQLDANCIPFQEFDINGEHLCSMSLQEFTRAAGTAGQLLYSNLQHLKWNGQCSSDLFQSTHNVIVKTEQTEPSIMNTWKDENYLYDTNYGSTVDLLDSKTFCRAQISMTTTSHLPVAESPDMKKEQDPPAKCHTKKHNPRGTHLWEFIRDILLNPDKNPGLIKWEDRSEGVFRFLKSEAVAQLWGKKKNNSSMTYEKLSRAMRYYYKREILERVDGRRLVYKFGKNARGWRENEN
Procedure, shortened: as §1

SPI1 = SPI1 (Homo sapiens, UniProt P17947 1-270)
Procedure, shortened: as §1

SPIB = SPIB (Homo sapiens, UniProt Q01892 1-262)
Procedure, shortened: as §1

ELK3 = target: T6, ELK3 (Homo sapiens, UniProt P41970 1-407)
T6 sequence: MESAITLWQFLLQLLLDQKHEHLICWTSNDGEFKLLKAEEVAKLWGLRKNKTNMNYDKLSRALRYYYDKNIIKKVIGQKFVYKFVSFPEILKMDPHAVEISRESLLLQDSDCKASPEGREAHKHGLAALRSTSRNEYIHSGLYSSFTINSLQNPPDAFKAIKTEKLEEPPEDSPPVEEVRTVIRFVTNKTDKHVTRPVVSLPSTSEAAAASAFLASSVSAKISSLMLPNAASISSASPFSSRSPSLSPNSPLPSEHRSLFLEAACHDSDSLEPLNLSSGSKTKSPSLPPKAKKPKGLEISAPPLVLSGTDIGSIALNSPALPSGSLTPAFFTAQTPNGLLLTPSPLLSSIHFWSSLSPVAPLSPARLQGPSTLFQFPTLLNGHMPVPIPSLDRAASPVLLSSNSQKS
Procedure, shortened: as §1

FEV = target: T7, FEV (Homo sapiens, UniProt Q99581 1-238)
T7 sequence: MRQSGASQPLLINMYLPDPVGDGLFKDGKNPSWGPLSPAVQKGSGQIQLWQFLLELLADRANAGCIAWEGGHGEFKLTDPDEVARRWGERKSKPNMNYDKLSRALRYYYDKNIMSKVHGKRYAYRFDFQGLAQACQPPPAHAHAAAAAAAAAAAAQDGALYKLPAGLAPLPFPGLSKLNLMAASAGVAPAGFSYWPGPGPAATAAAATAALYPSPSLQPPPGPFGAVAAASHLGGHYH
Procedure, shortened: as §1

ETV5 = ETV5 (Homo sapiens, UniProt P41161 1-510)
Procedure, shortened: as §1

SPIC = target: T8, SPIC (Homo sapiens, UniProt Q8N5J4 1-248)
T8 sequence: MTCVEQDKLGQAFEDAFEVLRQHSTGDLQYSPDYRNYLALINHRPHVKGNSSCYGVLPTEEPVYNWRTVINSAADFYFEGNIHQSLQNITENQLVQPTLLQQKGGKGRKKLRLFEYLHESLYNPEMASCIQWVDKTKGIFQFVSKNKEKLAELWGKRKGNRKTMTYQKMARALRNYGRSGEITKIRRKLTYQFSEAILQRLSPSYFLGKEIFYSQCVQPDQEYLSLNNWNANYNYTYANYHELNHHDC
Procedure, shortened: as §1

ELF4 = ELF4 (Homo sapiens, UniProt Q99607 1-663)
Procedure, shortened: as §1

ELK4 = target: T9, ELK4 (Homo sapiens, UniProt P28324-2 1-405)
T9 sequence: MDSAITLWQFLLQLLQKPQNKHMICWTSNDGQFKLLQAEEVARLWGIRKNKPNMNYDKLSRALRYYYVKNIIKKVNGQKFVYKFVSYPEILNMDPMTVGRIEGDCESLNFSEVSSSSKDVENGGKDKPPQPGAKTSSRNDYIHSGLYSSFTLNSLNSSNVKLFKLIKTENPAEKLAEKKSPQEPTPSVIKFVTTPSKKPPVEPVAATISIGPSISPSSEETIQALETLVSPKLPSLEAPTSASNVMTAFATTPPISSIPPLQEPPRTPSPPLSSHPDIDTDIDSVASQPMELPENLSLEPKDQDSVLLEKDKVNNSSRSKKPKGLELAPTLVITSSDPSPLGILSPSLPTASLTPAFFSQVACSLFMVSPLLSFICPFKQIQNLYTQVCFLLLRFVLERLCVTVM
Procedure, shortened: as §1

ETV2 = target: T10, ETV2 (Homo sapiens, UniProt O00321 1-342)
T10 sequence: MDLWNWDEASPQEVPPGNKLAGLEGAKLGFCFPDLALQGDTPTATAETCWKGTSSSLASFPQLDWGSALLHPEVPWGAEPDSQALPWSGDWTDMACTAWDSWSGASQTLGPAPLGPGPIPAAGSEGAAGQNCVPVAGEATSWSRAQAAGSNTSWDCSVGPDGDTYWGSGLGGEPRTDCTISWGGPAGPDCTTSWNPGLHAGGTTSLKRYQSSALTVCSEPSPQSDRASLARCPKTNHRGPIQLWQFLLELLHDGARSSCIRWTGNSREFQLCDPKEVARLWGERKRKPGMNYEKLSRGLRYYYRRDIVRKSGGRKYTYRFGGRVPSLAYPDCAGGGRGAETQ
Procedure, shortened: as §1

ELF3 = target: T11, ELF3 (Homo sapiens, UniProt P78545 1-371)
T11 sequence: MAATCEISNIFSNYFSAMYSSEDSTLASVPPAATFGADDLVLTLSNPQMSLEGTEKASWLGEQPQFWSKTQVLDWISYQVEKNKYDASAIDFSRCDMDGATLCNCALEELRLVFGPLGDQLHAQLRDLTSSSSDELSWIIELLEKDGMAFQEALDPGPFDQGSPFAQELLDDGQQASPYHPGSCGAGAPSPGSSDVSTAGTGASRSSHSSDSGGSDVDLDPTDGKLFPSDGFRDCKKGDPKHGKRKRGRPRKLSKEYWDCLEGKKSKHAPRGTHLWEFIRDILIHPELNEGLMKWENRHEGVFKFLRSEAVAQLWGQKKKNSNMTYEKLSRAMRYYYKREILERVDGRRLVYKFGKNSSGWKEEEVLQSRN
Procedure, shortened: as §1

ETV1 = ETV1 (Homo sapiens, UniProt P50549 1-477)
Procedure, shortened: as §1

ELF1, sequence (P32519 whole entry): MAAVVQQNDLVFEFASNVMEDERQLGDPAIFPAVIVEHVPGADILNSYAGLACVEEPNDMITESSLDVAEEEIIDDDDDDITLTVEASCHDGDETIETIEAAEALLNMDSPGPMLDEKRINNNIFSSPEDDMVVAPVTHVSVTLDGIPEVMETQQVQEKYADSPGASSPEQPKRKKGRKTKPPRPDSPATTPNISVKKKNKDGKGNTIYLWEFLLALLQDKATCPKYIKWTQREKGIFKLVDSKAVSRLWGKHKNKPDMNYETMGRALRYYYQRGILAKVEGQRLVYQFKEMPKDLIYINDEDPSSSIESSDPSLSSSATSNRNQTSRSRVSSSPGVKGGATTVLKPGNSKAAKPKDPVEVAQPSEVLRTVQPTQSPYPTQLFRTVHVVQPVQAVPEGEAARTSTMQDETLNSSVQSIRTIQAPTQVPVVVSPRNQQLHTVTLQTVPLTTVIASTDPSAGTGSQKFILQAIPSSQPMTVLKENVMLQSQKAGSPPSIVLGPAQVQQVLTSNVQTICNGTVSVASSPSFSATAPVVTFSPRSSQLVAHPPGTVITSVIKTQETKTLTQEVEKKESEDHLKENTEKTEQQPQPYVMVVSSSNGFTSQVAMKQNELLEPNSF
ETV1, sequence (P50549 whole entry): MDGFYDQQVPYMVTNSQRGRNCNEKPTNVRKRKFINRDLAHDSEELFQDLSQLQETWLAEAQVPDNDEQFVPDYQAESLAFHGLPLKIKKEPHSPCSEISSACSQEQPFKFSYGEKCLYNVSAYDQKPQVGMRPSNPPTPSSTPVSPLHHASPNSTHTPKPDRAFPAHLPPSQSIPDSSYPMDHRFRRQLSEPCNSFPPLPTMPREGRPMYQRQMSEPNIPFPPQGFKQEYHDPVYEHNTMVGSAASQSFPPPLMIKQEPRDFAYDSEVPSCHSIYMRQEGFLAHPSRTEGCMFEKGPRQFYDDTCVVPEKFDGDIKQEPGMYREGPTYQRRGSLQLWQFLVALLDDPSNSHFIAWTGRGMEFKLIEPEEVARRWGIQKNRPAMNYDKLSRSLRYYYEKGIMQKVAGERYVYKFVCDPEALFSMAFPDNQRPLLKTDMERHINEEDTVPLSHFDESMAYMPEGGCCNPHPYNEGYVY
ELF4, sequence (Q99607 whole entry): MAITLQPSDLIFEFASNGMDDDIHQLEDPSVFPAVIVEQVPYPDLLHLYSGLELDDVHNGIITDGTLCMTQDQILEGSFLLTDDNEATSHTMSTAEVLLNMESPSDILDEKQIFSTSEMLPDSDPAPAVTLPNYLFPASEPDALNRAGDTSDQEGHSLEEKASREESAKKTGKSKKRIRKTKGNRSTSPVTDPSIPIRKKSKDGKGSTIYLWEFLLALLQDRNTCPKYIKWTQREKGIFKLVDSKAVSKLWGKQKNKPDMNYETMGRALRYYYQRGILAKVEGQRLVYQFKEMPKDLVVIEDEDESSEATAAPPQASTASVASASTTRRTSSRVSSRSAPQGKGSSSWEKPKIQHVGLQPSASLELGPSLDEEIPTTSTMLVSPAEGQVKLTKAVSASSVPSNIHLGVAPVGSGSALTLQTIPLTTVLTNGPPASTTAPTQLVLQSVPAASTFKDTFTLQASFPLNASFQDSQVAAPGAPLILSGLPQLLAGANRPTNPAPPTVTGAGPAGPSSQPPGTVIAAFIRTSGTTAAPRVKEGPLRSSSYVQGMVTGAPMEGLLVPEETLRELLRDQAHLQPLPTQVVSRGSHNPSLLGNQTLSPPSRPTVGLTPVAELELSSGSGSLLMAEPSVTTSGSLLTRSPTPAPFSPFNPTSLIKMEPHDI
ETV5, sequence (P41161 whole entry): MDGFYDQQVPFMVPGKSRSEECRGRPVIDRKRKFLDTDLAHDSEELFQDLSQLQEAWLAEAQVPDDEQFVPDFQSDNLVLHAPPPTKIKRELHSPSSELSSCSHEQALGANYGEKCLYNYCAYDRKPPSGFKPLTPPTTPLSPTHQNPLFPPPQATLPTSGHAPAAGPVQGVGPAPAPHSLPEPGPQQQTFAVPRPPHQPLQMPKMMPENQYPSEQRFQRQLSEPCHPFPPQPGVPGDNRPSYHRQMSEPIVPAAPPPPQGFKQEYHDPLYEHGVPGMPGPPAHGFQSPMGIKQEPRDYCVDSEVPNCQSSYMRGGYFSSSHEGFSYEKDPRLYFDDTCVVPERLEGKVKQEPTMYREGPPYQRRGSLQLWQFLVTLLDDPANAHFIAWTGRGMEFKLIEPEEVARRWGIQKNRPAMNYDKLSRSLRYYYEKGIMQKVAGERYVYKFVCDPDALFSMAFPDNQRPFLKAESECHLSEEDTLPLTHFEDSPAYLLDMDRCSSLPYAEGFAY
SPIB, sequence (Q01892 whole entry): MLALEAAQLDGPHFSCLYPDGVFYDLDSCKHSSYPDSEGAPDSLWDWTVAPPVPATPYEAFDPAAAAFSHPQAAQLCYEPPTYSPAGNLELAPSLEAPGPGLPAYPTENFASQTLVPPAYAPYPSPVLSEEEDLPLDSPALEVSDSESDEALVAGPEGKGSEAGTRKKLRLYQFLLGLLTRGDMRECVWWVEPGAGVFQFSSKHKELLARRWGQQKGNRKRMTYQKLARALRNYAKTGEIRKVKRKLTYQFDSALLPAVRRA

Row | Sequence | binding signal (FLI1) | binding signal (ELK1) | binding signal (GABPA) | binding signal (ERG) | binding signal (ELF1) | binding signal (EHF) | binding signal (SPI1) | binding signal (SPIB) | binding signal (ELK3) | binding signal (FEV) | binding signal (ETV5) | binding signal (SPIC) | binding signal (ELF4) | binding signal (ELK4) | binding signal (ETV2) | binding signal (ELF3) | binding signal (ETV1)
1 | ACTGAC | 1.13 fold enrichment (6-mer frequency, TF over GST control) | 1.14 fold enrichment (6-mer frequency, TF over GST control) | 1.22 fold enrichment (6-mer frequency, TF over GST control) | 1.17 fold enrichment (6-mer frequency, TF over GST control) | 1.22 fold enrichment (6-mer frequency, TF over GST control) | 1.16 fold enrichment (6-mer frequency, TF over GST control) | 1.26 fold enrichment (6-mer frequency, TF over GST control) | 1.21 fold enrichment (6-mer frequency, TF over GST control) | 1.11 fold enrichment (6-mer frequency, TF over GST control) | 1.26 fold enrichment (6-mer frequency, TF over GST control) | 1.19 fold enrichment (6-mer frequency, TF over GST control) | 1.24 fold enrichment (6-mer frequency, TF over GST control) | 1.23 fold enrichment (6-mer frequency, TF over GST control) | 1.11 fold enrichment (6-mer frequency, TF over GST control) | 1.3 fold enrichment (6-mer frequency, TF over GST control) | 1.14 fold enrichment (6-mer frequency, TF over GST control) | 1.25 fold enrichment (6-mer frequency, TF over GST control)
2 | ACGCTG | 1.14 fold enrichment (6-mer frequency, TF over GST control) | 1.19 fold enrichment (6-mer frequency, TF over GST control) | 1.23 fold enrichment (6-mer frequency, TF over GST control) | 1.18 fold enrichment (6-mer frequency, TF over GST control) | 1.19 fold enrichment (6-mer frequency, TF over GST control) | 1.23 fold enrichment (6-mer frequency, TF over GST control) | 1.11 fold enrichment (6-mer frequency, TF over GST control) | 1.05 fold enrichment (6-mer frequency, TF over GST control) |  | 1.09 fold enrichment (6-mer frequency, TF over GST control) | 1.08 fold enrichment (6-mer frequency, TF over GST control) | 1.15 fold enrichment (6-mer frequency, TF over GST control) | 1.17 fold enrichment (6-mer frequency, TF over GST control) | 1.21 fold enrichment (6-mer frequency, TF over GST control) | 1.05 fold enrichment (6-mer frequency, TF over GST control) | 1.05 fold enrichment (6-mer frequency, TF over GST control) | 1.12 fold enrichment (6-mer frequency, TF over GST control)
3 | AACAGG | 1.2 fold enrichment (6-mer frequency, TF over GST control) | 1.16 fold enrichment (6-mer frequency, TF over GST control) | 1.13 fold enrichment (6-mer frequency, TF over GST control) | 1.23 fold enrichment (6-mer frequency, TF over GST control) | 1.08 fold enrichment (6-mer frequency, TF over GST control) | 1.18 fold enrichment (6-mer frequency, TF over GST control) | 1.43 fold enrichment (6-mer frequency, TF over GST control) | 1.16 fold enrichment (6-mer frequency, TF over GST control) | 1.11 fold enrichment (6-mer frequency, TF over GST control) | 1.16 fold enrichment (6-mer frequency, TF over GST control) | 1.27 fold enrichment (6-mer frequency, TF over GST control) | 1.15 fold enrichment (6-mer frequency, TF over GST control) | 1.08 fold enrichment (6-mer frequency, TF over GST control) | 1.09 fold enrichment (6-mer frequency, TF over GST control) | 1.03 fold enrichment (6-mer frequency, TF over GST control) | 1.15 fold enrichment (6-mer frequency, TF over GST control) | 1.18 fold enrichment (6-mer frequency, TF over GST control)
